Results published in publication PMC7862700, “An all-to-all approach to the identification of sequence-specific readers for epigenetic DNA modifications on cytosine”.

Experiments:
Assay in all cases: DAPPL (digital affinity profiling via proximity ligation, sequencing); 10 mM Tris-HCl pH 7.5, 50 mM NaCl, 1 mM DTT, 4% glycerol, room temperature, 30 min; GST-TFs on glutathione beads, 16-mer random dsDNA library, 0.1% formaldehyde crosslink after washing; high values mean tight binding
FLI1 = molecular target: T1, FLI1 (Homo sapiens, UniProt Q01543 1-452); conditions: protein: recombinant; tags: N-terminal GST; dsDNA, one strand shown
T1 sequence: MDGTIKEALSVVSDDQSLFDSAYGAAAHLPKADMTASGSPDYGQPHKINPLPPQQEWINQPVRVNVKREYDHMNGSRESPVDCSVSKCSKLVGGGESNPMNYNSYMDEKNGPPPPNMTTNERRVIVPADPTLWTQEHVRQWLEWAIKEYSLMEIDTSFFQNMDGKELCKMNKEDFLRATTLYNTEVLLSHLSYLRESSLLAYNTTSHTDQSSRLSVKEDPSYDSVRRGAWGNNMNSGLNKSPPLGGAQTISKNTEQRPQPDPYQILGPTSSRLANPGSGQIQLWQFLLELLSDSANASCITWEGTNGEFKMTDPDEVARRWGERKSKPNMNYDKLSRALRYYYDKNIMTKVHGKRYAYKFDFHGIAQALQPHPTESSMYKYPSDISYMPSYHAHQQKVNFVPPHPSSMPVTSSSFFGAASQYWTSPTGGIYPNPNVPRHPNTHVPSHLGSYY
Outline: (§1)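 Sequencing on an Illumina NextSeq500 followed washing, crosslinking with 0.1% formaldehyde, proximity ligation (BsaI/T4 ligase, 1 h, 37 °C) and PCR amplification of pools that had been incubated for 30 min at room temperature with 200 nmole of a random double-stranded 16-mer DNA library in Tris/NaCl/DTT/glycerol buffer. Each pool held DNA-barcoded human transcription factors, expressed in yeast as GST fusions and captured on glutathione beads, plus a tag-only sample. Binding signal is a hexamer's read frequency for a factor divided by its frequency in the tag-only sample.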

ELK1 = molecular target: T2, ELK1 (Homo sapiens, UniProt P19419 1-428); conditions: protein: recombinant; tags: N-terminal GST; dsDNA, one strand shown
T2 sequence: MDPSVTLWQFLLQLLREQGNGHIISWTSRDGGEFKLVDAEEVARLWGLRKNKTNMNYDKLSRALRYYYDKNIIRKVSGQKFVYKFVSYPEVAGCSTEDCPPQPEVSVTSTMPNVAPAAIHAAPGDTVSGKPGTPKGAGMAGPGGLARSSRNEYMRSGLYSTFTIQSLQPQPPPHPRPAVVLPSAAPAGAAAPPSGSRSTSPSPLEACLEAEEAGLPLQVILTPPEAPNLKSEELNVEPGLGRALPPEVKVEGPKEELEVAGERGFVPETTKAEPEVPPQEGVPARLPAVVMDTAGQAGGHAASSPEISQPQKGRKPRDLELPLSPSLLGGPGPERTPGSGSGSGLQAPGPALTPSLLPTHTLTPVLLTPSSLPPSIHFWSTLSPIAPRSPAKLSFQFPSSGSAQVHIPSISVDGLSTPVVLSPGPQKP
Outline: as §1

GABPA = molecular target: T3, GABPA (Homo sapiens, UniProt Q06546 1-454); conditions: protein: recombinant; tags: N-terminal GST; dsDNA, one strand shown
T3 sequence: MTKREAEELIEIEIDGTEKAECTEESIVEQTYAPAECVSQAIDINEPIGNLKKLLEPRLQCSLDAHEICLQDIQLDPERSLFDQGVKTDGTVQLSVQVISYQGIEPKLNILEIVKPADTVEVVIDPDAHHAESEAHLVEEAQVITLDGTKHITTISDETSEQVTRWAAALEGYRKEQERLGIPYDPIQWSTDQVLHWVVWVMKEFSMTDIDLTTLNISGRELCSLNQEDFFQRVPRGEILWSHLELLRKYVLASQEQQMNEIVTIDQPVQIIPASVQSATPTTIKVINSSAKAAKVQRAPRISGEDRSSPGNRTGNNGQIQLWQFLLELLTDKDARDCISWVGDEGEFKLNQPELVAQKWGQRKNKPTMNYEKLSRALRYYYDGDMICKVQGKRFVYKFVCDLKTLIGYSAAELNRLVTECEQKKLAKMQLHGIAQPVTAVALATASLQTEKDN
Outline: as §1

ERG = molecular target: T4, ERG (Homo sapiens, UniProt P11308 1-479); conditions: protein: recombinant; tags: N-terminal GST; dsDNA, one strand shown
T4 sequence: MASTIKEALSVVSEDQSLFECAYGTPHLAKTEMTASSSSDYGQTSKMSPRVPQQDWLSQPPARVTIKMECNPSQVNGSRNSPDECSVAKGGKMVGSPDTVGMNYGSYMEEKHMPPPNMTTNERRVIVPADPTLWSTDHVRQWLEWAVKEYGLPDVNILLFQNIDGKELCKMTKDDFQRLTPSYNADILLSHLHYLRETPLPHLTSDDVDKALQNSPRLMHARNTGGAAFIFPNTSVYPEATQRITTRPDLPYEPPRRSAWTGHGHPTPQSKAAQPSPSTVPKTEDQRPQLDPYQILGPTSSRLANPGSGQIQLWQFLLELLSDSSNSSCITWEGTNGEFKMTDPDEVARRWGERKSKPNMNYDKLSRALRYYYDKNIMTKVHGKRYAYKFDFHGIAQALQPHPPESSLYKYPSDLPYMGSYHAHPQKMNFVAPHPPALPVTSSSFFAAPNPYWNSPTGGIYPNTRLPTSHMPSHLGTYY
Outline: as §1

ELF1 = ELF1 (Homo sapiens, UniProt P32519 1-619); conditions: protein: recombinant; tags: N-terminal GST; dsDNA, one strand shown
Outline: as §1

EHF = molecular target: T5, EHF (Homo sapiens, UniProt Q9NZC4 1-300); conditions: protein: recombinant; tags: N-terminal GST; dsDNA, one strand shown
T5 sequence: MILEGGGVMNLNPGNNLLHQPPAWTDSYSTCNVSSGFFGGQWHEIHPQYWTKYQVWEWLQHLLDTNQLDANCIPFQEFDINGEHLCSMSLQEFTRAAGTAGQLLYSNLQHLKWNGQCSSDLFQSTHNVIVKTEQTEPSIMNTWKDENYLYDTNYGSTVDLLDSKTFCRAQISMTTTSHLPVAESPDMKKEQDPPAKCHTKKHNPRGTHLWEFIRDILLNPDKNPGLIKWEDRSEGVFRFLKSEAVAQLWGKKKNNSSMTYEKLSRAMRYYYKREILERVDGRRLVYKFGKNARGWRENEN
Outline: as §1

SPI1 = SPI1 (Homo sapiens, UniProt P17947 1-270); conditions: protein: recombinant; tags: N-terminal GST; dsDNA, one strand shown
Outline: as §1

SPIB = SPIB (Homo sapiens, UniProt Q01892 1-262); conditions: protein: recombinant; tags: N-terminal GST; dsDNA, one strand shown
Outline: as §1

ELK3 = molecular target: T6, ELK3 (Homo sapiens, UniProt P41970 1-407); conditions: protein: recombinant; tags: N-terminal GST; dsDNA, one strand shown
T6 sequence: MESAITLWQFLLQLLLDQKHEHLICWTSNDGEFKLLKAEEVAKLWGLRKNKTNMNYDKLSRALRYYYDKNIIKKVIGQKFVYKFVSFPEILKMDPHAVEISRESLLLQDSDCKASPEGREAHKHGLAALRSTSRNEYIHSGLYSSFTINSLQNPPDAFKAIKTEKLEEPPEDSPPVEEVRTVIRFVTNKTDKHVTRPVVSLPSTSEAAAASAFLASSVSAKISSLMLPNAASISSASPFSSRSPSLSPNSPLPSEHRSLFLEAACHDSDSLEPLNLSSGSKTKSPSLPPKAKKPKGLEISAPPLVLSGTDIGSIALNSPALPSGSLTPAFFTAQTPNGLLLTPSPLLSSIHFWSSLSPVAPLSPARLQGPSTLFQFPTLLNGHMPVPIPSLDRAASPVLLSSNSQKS
Outline: as §1

FEV = molecular target: T7, FEV (Homo sapiens, UniProt Q99581 1-238); conditions: protein: recombinant; tags: N-terminal GST; dsDNA, one strand shown
T7 sequence: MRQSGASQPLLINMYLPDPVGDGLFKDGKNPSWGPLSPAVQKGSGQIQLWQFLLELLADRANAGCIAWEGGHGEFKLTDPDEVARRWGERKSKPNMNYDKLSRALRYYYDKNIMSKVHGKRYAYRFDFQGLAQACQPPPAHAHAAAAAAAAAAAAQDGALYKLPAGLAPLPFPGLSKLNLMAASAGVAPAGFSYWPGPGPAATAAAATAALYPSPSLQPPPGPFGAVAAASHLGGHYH
Outline: as §1

ETV5 = ETV5 (Homo sapiens, UniProt P41161 1-510); conditions: protein: recombinant; tags: N-terminal GST; dsDNA, one strand shown
Outline: as §1

HSF1 = HSF1 (Homo sapiens, UniProt Q00613 1-529); conditions: protein: recombinant; tags: N-terminal GST; chain copies: 3; dsDNA, one strand shown
Outline: as §1

SPIC = molecular target: T8, SPIC (Homo sapiens, UniProt Q8N5J4 1-248); conditions: protein: recombinant; tags: N-terminal GST; dsDNA, one strand shown
T8 sequence: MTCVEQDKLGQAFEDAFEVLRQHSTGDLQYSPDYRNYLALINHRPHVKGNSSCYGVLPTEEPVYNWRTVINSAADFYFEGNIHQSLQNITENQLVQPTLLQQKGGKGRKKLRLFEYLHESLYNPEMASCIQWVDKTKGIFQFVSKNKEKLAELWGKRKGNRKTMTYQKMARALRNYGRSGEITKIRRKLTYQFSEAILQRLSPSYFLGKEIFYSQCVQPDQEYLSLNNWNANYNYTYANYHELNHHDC
Outline: as §1

ELF4 = ELF4 (Homo sapiens, UniProt Q99607 1-663); conditions: protein: recombinant; tags: N-terminal GST; dsDNA, one strand shown
Outline: as §1

ELK4 = molecular target: T9, ELK4 (Homo sapiens, UniProt P28324-2 1-405); conditions: protein: recombinant; tags: N-terminal GST; dsDNA, one strand shown
T9 sequence: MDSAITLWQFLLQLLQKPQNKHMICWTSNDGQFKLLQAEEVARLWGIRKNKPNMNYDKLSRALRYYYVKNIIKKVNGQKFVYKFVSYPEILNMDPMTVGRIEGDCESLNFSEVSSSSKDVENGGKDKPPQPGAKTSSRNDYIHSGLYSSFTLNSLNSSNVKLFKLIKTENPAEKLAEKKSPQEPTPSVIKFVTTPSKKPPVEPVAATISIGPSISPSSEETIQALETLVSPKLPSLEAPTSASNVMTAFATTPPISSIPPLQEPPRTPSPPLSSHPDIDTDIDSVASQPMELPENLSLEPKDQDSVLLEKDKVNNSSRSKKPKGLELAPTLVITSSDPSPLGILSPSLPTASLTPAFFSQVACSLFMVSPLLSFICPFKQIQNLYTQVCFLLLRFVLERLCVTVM
Outline: as §1

ETV2 = molecular target: T10, ETV2 (Homo sapiens, UniProt O00321 1-342); conditions: protein: recombinant; tags: N-terminal GST; dsDNA, one strand shown
T10 sequence: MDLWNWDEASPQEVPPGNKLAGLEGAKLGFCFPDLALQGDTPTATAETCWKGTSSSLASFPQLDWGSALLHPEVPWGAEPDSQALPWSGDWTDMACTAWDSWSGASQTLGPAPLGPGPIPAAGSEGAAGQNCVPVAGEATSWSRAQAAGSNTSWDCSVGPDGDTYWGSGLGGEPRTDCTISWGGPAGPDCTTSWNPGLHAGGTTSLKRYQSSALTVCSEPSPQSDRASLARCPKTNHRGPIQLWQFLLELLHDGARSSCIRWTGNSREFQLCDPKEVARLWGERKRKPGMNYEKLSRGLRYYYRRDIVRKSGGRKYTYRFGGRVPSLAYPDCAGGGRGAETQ
Outline: as §1

ELF3 = molecular target: T11, ELF3 (Homo sapiens, UniProt P78545 1-371); conditions: protein: recombinant; tags: N-terminal GST; dsDNA, one strand shown
T11 sequence: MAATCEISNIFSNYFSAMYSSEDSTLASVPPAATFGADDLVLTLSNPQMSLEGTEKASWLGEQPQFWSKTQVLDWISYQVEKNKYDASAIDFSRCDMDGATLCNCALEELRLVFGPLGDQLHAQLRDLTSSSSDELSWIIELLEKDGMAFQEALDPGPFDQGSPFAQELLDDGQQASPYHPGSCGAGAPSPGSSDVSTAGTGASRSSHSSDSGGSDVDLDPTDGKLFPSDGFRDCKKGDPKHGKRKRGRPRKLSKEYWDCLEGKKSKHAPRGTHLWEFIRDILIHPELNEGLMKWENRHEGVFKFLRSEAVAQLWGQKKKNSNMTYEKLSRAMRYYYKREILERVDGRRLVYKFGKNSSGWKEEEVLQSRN
Outline: as §1

CRX = CRX (Homo sapiens, UniProt O43186 1-299); conditions: protein: recombinant; tags: N-terminal GST; dsDNA, one strand shown
Outline: as §1

ETV1 = ETV1 (Homo sapiens, UniProt P50549 1-477); conditions: protein: recombinant; tags: N-terminal GST; dsDNA, one strand shown
Outline: as §1

Chain of ELF4 (Q99607 whole entry): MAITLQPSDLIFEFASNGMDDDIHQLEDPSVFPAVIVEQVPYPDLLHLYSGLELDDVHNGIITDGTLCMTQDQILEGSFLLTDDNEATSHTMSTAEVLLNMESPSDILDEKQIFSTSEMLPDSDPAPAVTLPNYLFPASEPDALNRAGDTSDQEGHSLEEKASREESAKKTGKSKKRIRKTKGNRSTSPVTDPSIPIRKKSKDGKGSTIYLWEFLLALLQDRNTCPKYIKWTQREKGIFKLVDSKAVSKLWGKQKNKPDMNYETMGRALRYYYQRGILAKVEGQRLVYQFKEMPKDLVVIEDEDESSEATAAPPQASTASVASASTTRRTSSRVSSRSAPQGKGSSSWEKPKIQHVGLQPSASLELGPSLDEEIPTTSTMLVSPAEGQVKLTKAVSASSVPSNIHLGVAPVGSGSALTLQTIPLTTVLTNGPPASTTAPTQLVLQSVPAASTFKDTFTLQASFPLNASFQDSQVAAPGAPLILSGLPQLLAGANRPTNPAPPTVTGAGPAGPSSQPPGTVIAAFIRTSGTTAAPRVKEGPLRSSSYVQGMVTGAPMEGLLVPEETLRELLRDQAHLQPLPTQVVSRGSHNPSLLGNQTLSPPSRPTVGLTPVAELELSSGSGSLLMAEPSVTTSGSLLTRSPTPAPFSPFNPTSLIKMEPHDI
Chain of SPIB (Q01892 whole entry): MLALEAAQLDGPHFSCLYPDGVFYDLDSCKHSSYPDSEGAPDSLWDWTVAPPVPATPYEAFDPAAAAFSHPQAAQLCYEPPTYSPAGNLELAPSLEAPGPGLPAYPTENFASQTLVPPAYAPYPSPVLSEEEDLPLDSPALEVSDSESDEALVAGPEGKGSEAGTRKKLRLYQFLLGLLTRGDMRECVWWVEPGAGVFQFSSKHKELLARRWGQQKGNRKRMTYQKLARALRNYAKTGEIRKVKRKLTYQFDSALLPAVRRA
Chain of ETV5 (P41161 whole entry): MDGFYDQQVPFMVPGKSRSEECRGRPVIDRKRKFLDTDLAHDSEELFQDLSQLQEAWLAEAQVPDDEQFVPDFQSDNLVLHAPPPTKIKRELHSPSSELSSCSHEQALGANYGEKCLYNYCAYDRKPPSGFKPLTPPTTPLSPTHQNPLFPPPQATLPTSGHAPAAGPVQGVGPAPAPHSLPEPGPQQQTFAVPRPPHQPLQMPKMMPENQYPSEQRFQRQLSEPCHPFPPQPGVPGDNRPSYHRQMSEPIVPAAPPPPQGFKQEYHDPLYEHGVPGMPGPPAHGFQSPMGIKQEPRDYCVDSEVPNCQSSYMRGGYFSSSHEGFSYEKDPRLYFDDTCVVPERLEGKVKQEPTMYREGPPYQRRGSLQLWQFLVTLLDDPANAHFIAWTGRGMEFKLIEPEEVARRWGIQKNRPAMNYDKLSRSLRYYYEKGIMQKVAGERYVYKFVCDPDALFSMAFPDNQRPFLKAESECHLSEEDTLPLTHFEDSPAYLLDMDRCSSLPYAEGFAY
Chain of ETV1 (P50549 whole entry): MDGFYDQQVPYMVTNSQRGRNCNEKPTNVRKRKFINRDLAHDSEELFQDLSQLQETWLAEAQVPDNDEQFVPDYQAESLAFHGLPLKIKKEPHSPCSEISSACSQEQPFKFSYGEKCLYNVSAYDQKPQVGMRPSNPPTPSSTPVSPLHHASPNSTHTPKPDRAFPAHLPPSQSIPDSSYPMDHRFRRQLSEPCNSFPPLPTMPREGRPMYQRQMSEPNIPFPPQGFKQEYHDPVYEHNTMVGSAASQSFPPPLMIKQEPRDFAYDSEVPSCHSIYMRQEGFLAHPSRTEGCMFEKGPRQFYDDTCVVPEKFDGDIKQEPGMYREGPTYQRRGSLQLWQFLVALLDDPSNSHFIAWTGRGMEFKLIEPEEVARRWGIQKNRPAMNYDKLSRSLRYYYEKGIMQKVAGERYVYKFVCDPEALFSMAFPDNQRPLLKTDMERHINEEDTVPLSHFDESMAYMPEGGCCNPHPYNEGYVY
Chain of CRX (O43186 whole entry): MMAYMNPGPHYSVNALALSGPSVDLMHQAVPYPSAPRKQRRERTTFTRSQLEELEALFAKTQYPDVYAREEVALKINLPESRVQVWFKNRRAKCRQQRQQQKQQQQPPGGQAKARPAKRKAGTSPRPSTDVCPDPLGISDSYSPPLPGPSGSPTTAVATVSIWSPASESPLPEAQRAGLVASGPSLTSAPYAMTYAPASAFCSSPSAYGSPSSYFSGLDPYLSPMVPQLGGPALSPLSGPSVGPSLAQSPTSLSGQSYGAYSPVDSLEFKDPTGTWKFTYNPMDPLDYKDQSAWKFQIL
Chain of HSF1 (Q00613 whole entry): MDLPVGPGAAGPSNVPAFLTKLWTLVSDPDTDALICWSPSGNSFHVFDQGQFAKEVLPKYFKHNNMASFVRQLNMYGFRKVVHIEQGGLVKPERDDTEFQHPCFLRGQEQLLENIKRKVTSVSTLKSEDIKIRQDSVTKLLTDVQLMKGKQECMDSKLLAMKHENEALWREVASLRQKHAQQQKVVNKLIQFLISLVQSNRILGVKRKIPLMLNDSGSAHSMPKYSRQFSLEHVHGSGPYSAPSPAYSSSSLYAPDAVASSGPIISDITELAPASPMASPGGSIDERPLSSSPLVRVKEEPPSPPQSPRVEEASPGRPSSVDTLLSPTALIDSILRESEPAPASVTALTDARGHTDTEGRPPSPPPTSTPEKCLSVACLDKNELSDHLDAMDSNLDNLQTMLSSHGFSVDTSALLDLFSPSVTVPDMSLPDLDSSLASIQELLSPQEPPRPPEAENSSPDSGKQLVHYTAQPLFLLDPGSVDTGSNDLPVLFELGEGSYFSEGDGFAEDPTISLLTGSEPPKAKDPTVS
Chain of ELF1 (P32519 whole entry): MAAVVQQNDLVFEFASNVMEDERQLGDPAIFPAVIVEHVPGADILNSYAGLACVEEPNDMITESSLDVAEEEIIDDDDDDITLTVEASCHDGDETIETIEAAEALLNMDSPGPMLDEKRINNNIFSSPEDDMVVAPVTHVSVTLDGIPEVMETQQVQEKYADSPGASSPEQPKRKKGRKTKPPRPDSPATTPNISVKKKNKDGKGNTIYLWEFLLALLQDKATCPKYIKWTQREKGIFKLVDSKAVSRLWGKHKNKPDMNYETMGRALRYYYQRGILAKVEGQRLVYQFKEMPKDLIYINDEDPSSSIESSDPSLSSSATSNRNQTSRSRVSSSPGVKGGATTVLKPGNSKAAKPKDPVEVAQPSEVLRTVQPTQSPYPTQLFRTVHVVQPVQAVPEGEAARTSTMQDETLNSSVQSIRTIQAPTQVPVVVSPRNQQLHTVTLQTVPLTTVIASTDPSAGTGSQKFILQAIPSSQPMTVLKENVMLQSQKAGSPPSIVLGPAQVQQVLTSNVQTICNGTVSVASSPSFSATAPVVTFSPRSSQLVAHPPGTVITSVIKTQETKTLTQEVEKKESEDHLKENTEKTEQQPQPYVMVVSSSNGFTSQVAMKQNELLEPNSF

Sequence: GCTTTC
- binding signal (FLI1): 1.27 fold enrichment (6-mer frequency, TF over GST control)
- binding signal (ELK1): 1.22 fold enrichment (6-mer frequency, TF over GST control)
- binding signal (GABPA): 1.3 fold enrichment (6-mer frequency, TF over GST control)
- binding signal (ERG): 1.28 fold enrichment (6-mer frequency, TF over GST control)
- binding signal (ELF1): 1.32 fold enrichment (6-mer frequency, TF over GST control)
- binding signal (EHF): 1.34 fold enrichment (6-mer frequency, TF over GST control)
- binding signal (SPI1): 1.28 fold enrichment (6-mer frequency, TF over GST control)
- binding signal (SPIB): 1.27 fold enrichment (6-mer frequency, TF over GST control)
- binding signal (ELK3): 1.38 fold enrichment (6-mer frequency, TF over GST control)
- binding signal (FEV): 1.25 fold enrichment (6-mer frequency, TF over GST control)
- binding signal (ETV5): 1.24 fold enrichment (6-mer frequency, TF over GST control)
- binding signal (HSF1): 1.35 fold enrichment (6-mer frequency, TF over GST control)
- binding signal (SPIC): 1.06 fold enrichment (6-mer frequency, TF over GST control)
- binding signal (ELF4): 1.23 fold enrichment (6-mer frequency, TF over GST control)
- binding signal (ELK4): 1.26 fold enrichment (6-mer frequency, TF over GST control)
- binding signal (ETV2): 1.59 fold enrichment (6-mer frequency, TF over GST control)
- binding signal (ELF3): 1.47 fold enrichment (6-mer frequency, TF over GST control)
- binding signal (CRX): 1.33 fold enrichment (6-mer frequency, TF over GST control)
- binding signal (ETV1): 1.35 fold enrichment (6-mer frequency, TF over GST control)
